From ChEMBL document CHEMBL3988442, “University of Dundee, Small-Polar-MMV Screening Library” (2021) come the findings set out here.

Where “and” joins values, the source holds several entries; their conditions need not be identical. Identical values can stand only once. Hit rate of the full screen: of about 34,000 compounds, about 290 (0.85%) showed an effect of 50% or more. What follows is part of a selection rich in strong results, with near analogues and random picks from the rest.

This test relates to Plasmodium falciparum. Description: Plasmodium falciparum sporozoite viability assay. It is filed as functional, organism-based. The arrangement: scale not given: in the data most compounds retested in dose-response had high values.

In the case of `Oc1nnc(-c2cccs2)c2sc(N3CCCC3)nc12`, the “Percent Effect” value (10 mM as filed; unlikely as a test dose) was -6.906% and -7.819%.
Turning to `O=C(c1cc(-c2cccnc2)[nH]n1)N1CCCC(c2cnccn2)C1` (stereo unspecified), the “Percent Effect” value is 12.79%.
Still for that read-out and setting: next, `CN(C)CCNC(=O)c1cc(-c2cnc(N(C)C)nc2)cn1CC1CC1`: 2.417%; `CCOCCCNC(=O)C1(C)CCC(=O)N1Cc1ccccc1F` (stereo unspecified): -5.282%.
For `c1ccc(Cc2noc(CN3CCc4c(ncn4C4CC4)C3)n2)cc1`, the “Percent Effect” value (10 mM as filed; unlikely as a test dose) was -14.98% and -2.391% and 8.348%.
On the same count and under the same terms, to `CC(C)c1nc2c(n1C)CCN(Cc1nc(-c3ccsc3)no1)C2` belongs 73.25% and 58.56% and 70.51%.
On the same count and under the same terms, to `Cc1cc(C(=O)O)cc(S(=O)(=O)Nc2ccc3c(c2)OCCO3)c1C` belongs 24.31% and 12.71% and 29.08%.
Take `COc1c(C2CCCN2Cc2noc(C(C)C)n2)c(C)nn1C` (stereo unspecified): the “Percent Effect” value is recorded as 4.307%.
Consider `CN(C)CC1CN(Cc2nc(-c3ccccn3)no2)CCO1` (stereo unspecified), for which the “Percent Effect” value is given as 24.23%.
Still for that read-out and setting: to `COCCN1CCC2(CCN(C(=O)c3ccc(F)cc3)CC2)C1=O` belongs 6.318%; to `COc1cc(CCC(=O)N2CCC(c3cc4ncc(C)nc4[nH]3)C2)on1` (stereo unspecified), 3.144%.
Same read-out and setting: to `Cc1ccc(-c2nc(CN3CCCC3Cn3cc(C)cn3)no2)cc1` (stereo unspecified) belongs -11.03%; to `CC(C)(C)n1cc(NCc2cscn2)cn1`, 16.3%; to `COc1ccc2cc(C(=O)N3CCCC3Cn3cc(C)cn3)[nH]c2c1` (stereo unspecified), -1.066%.
As to `CC1COCCN1C(=O)COc1ccc(Oc2ccccn2)cc1` (stereo unspecified), the “Percent Effect” value (10 mM as filed; unlikely as a test dose) was 62.7% and 63.29% and 47.53%.
Still for that read-out and setting: to `CC(NC(=O)c1cc(C(C)C)[nH]n1)C(=O)Nc1ccccc1` (stereo unspecified) belongs 72.25% and 63.23% and 81.29%; to `Cn1ncc2c1CCCC2NCc1ccc(Cl)s1` (stereo unspecified), -1.156% and -7.705% and -11.46%.
Consider `CNC(=O)c1cc(C2CCCNC2)n[nH]1.Cl` (stereo unspecified), for which the “Percent Effect” value is on record as 11.11%.
`O=C1CN(c2ccc(CNC(=O)NCc3ccoc3)cc2)CCN1`: the “Percent Effect” value was 13.47%.
On to `Cc1nn(C)cc1-c1cncn1CCc1ccc2c(c1)OCCO2.Cl`, for which, under “10 mM as filed; unlikely as a test dose”, the “Percent Effect” value was 35.23% and 54.6% and 46.78%.
On the same count and under the same terms, next, `Cc1ccccc1OCCC(=O)N1CCC(c2nncn2C)CC1`: 2.17% and -2.919% and 0.9191%.
Still for that read-out and setting: to `CN1CCCC1c1ccc(C(=O)N2CCc3ccccc3C2)s1` (stereo unspecified) belongs 96.19% and 93.66% and 95.32%; to `CCn1c(N)nc2cc(C(=O)NCc3ccccc3Cl)cnc21`, -6% and 9.799% and 1.435%.
`Cc1ccnc(NC(=O)c2cnc(C3CCCNC3)cn2)c1` (stereo unspecified): the “Percent Effect” value (10 mM as filed; unlikely as a test dose) was 70.96% and 81.72% and 59.47%.
In the case of `CC(=O)NCC(=O)N1CCOC(c2cccc(N)n2)C1` (stereo unspecified), the “Percent Effect” value is 2.685%.
On to `COc1ccc(-c2cc(C3CCCNC3)ccn2)cc1.Cl` (stereo unspecified), for which the “Percent Effect” value is 3.809%.
Still for that read-out and setting: next, `Cc1ccc(CN(CCN(C)C)Cc2ccnn2C2CCCCO2)o1.O=C(O)CC(O)(CC(=O)O)C(=O)O` (stereo unspecified): -4.714%; `O=C(Cc1cn2ccsc2n1)N1CCCC(n2ccnc2)C1` (stereo unspecified): 9.411%.
Still for that read-out and setting: to `CN1CCc2nc3cc(C(=O)NCc4cccs4)ccc3c(=O)n2CC1` belongs 0.8687%.
Same read-out and setting: next, `CS(=O)(=O)NCc1cn2c(n1)CN(C(=O)c1ccc[nH]1)CC2`: -21.11%; `Cc1cnn(C2CCCN(C(=O)Cc3ccc(C)s3)C2)c1` (stereo unspecified): 7.18%.
On to `COCC(=O)N1CCN(Cc2csc(-c3ncccn3)n2)CC1`, for which the “Percent Effect” value (10 mM as filed; unlikely as a test dose) was -31.63% and -33.22% and -17.89%.
Same read-out and setting: next, `O=C(c1[nH]nc(C2CC2)c1Cl)N1CCN(C2CC2)CC1`: -13.62% and -21.71%.
Consider `Cc1nn(C)c(Cl)c1C1CCCN1C(=O)c1cnn(C)c1C1CC1` (stereo unspecified), for which the “Percent Effect” value is 4.376%.
Still for that read-out and setting: next, `Cc1noc(NC(=O)c2ccc(OC(F)(F)F)cc2)n1`: -13.94%; `O=C(c1cnccn1)N1CCN(Cc2csc(-c3ccccc3)n2)CC1`: 9.607%.
Same read-out and setting: to `CN(C)CCO[C@H]1CN(Cc2ccco2)[C@@H]2COC[C@H]12.O=C(O)C(F)(F)F.O=C(O)C(F)(F)F` belongs 12.07%.
Still for that read-out and setting: to `Cc1cn2c(n1)CCC(NC(=O)c1[nH]ncc1Br)C2` (stereo unspecified) belongs -6.244%; to `COCCN1CCCC1c1ccnc(-c2ccccc2)n1` (stereo unspecified), 6.777%; to `Cc1csc(CNC(=O)N2CCN(Cc3cc(C)on3)CC2)n1`, 3.68%.
Take `Cc1ccsc1-c1cccc(-c2ccn(CC3CCNC3)n2)c1` (stereo unspecified): the “Percent Effect” value (10 mM as filed; unlikely as a test dose) was 75.23% and 72.27% and 75.29%.
`Cc1cc(C(=O)N2CC[C@H]3C[C@H](c4ccncn4)O[C@@H]3C2)c(C)[nH]1`: the “Percent Effect” value is -3.163%.
The same measure, in the same setting: next, `CN(C)C(=O)NCC1CC2(CO1)CN(c1nncs1)C2` (stereo unspecified): 9.107%.
`CN(C)c1nc2c(c(N3CCc4ccccc4C3)n1)CCNC2`: the “Percent Effect” value amounted to 6.667%.
The same measure, in the same setting: to `Cc1nc(Nc2nccs2)cc(C2CCCN2)n1.Cl` (stereo unspecified) belongs -7.871%.
With `CCN1CCN(Cc2coc(-c3cccc(F)c3)n2)CC1`, the “Percent Effect” value (10 mM as filed; unlikely as a test dose) was 64.85% and 77.13% and 53.15%.
With `CC(C)c1nc(CN2CCN(Cc3ccccn3)CC2)cs1`, the “Percent Effect” value is given as 0%.
On to `COCCNC(=O)Cn1ccc2cccc(OC)c21`, for which the “Percent Effect” value (10 mM as filed; unlikely as a test dose) is 24.03% and 24.86%.
Still for that read-out and setting: next, `CC(C)c1n[nH]c(C(=O)Nc2ccccn2)c1Br`: 107.3% and 96.92% and 105.3%; `CN(CC(=O)NCC1CCCO1)Cc1nc2c(s1)CCCC2` (stereo unspecified): 56.93% and 58.41%.
With `CN(C)C(=O)CN1CCC2(CC1)CC(=O)c1ccc3ccccc3c1O2`, the “Percent Effect” value (10 mM as filed; unlikely as a test dose) is 28.41% and 58.1% and 56.14%.
For `COc1cccc(CNC(=O)C(c2cccc(F)c2)N2CCOCC2)c1` (stereo unspecified), the “Percent Effect” value came out at -3.044%.
As to `Cc1cc(NC(=O)c2ccc(CN3CC[C@H](O)C3)cc2)ccc1F`, the “Percent Effect” value (10 mM as filed; unlikely as a test dose) is 96.75% and 98.24%.
On to `CCc1nnc(CN2CCOC(Cn3cccn3)C2)o1` (stereo unspecified), for which the “Percent Effect” value is recorded as 11.86%.
Consider `COc1ccc(CC(=O)N2CCCC(n3cccn3)C2)cc1F` (stereo unspecified), for which the “Percent Effect” value is recorded as 5.192%.
On the same count and under the same terms, to `CCc1ncc(CN(C)C2CCN(C(C)C)CC2)cn1.O=C(O)CC(O)(CC(=O)O)C(=O)O` belongs 7.243%.
Regarding `Cn1ccc(C(=O)N2CCCC2c2[nH]ncc2C(N)=O)n1` (stereo unspecified), the “Percent Effect” value is listed as 3.652%.
On to `c1cnc(-c2nc(CN3CCCN(Cc4cccs4)CC3)cs2)nc1`, for which, where the note is “10 mM as filed; unlikely as a test dose”, the “Percent Effect” value was -6.924% and 13.02% and 13.14%.
With `O=C1COc2cc(OC[C@@H]3CCCN4CCCC[C@H]34)ccc21`, the “Percent Effect” value is -3.094%.
`Cc1nc(-c2ccncc2)ncc1C(C)NC(=O)CN1CCCC1=O` (stereo unspecified): the “Percent Effect” value is on record as -5.692%.
Still for that read-out and setting: next, `Cc1cccc(CNC2CCCc3c2cnn3C)c1.Cl` (stereo unspecified): -1.28%.
Take `Cc1cc(C)n(C2CN(CCC(=O)NC3CCCCC3)C2)n1`: the “Percent Effect” value was -0.4038%.
Consider `O=C1[C@H]2CN(C(=O)[C@H]3CCCO3)C[C@H]2CN1CC1CC1`, for which the “Percent Effect” value is recorded as 2.539%.
For the molecule `CCOC(=O)CSc1ccc(-c2nc(C)no2)cn1`, for the setting “10 mM as filed; unlikely as a test dose”, the “Percent Effect” value is -0.4631% and 0.4035%.
For `c1cncc(CCc2nc(C3CC3)nn2-c2ccc3c(c2)OCCO3)c1`, the “Percent Effect” value (10 mM as filed; unlikely as a test dose) was 41.36% and 42.97%.
With `Cc1ccc(Nc2nccc(C3CCN(CC(N)=O)C3)n2)nc1` (stereo unspecified), the “Percent Effect” value (10 mM as filed; unlikely as a test dose) was 101.9% and 103.5% and 87.92%.
On the same count and under the same terms, to `COc1cccc(-c2noc(C3CCN(CC4CCCCC4)C3)n2)c1.Cl` (stereo unspecified) belongs -10.94% and -15.38% and -3.133%.
Take `Cc1nn(C)c(C)c1C1CCCN1c1ncnc2sccc12` (stereo unspecified): the “Percent Effect” value worked out at -0.7353%.
The same measure, in the same setting: to `c1ccn2c(C3CCCN3Cc3nc(C4CC4)no3)nnc2c1` (stereo unspecified) belongs -1.432%; to `Cl.O=C(NCC(F)F)c1cnc(C2CCCN2)cn1` (stereo unspecified), 6.016%.
As for `O[C@H]1CN(CCCOc2ccccc2F)CC[C@@]12CCCO2`, the “Percent Effect” value is listed as 14%.
The same measure, in the same setting: to `CCOc1cc(/C=C/c2ncc(C(=O)O)s2)cc(Br)c1OC` belongs 6.645%.
For the molecule `CCOc1ccc(C(=O)N2CCCC(n3ccnc3C)C2)cc1OC` (stereo unspecified), the “Percent Effect” value was 0.3069%.
Same read-out and setting: to `CCOc1ncccc1C(=O)N1CCCC1Cn1nc(C)cc1C` (stereo unspecified) belongs -1.877%.
Still for that read-out and setting: next, `CC(C)NC(=O)CC1CC2(CCN(CC3CC3)CC2)Oc2ccccc21.O=C(O)C(F)(F)F` (stereo unspecified): 11.82%; `Cc1cc(CN(C)C(=O)c2ccc(OC(C)C)nc2)no1`: 6.375%; `CN(C)CC1CSCCCN1C(=O)c1ccc(-c2ccccc2)cc1` (stereo unspecified): 11.37%.
As to `O=C(Nc1ccccc1)N1CCc2nc(C(=O)N3CCCC3)sc2CC1`, the “Percent Effect” value (10 mM as filed; unlikely as a test dose) is 42.14% and 56.3% and 42.63%.
Regarding `O=S(=O)(c1ccccc1)N1CC[C@]2(C[C@@H](OCC3CC3)CO2)C1`, the “Percent Effect” value is on record as -7.967%.
Same read-out and setting: next, `CO[C@H]1C[C@@H](O)C12CCN(C(=O)NCc1ccco1)CC2`: 8.391%; `Cc1cc(CN2CCC3(CC2)C(=O)NCCN3CC2CC2)oc1C`: -0.5945%.
For `Cc1cc(N2CCC(c3n[nH]c4nccnc34)CC2)ncn1`, the “Percent Effect” value is recorded as 7.584%.
On the same count and under the same terms, to `O=C(Nc1ccccc1OCCc1ccccn1)N1CCOCC(O)C1` (stereo unspecified) belongs 6.804%.
In the case of `O=c1cc(N2CCCC2)cnn1CCc1cccc(F)c1`, the “Percent Effect” value (10 mM as filed; unlikely as a test dose) is 40.92% and 61.99%.
Still for that read-out and setting: next, `CCn1ncc2c1CCCC2NCc1ccc2c(c1)OCCO2` (stereo unspecified): 33.22% and 25.15%; `CC(C)c1noc(C(C)Nc2nccc(CCC(F)(F)F)n2)n1` (stereo unspecified): 1.671% and -0.3266%.
For `CC(=O)N1CCCC1C(=O)NCCOc1cccc(F)c1` (stereo unspecified), the “Percent Effect” value is recorded as -6.239%.
The same measure, in the same setting: next, `O=C(O)C(F)(F)F.O=C(O)C(F)(F)F.c1ccc(CN2CCC3(CC2)CCN(c2ccccn2)C3)nc1`: 11.38%; `CN(C)C(=O)c1sc2ncccc2c1C1CNCCO1.Cl` (stereo unspecified): -1.679%.
Same read-out and setting: to `CC(=O)NC1CCCN(C(=O)CNc2cc(Cl)cc(Cl)c2)C1` (stereo unspecified) belongs -3.441%.
Regarding `COc1ccccc1CN(Cc1nc(CC(C)C)no1)C1CC1`, the “Percent Effect” value is on record as -1.432%.
